Where “and” joins values, the source holds several entries; their conditions need not be identical. Identical values can stand only once. Inconclusive results are not listed. The source holds several records for some structures; these can differ, active in one and inactive in another. Calls of active or inactive are those of the source. Calls follow the shape of the dose curve; as a rule, active = well fitted curve in the direction sought with a large enough effect; inconclusive = small, poorly fitted or top-dose-only effect, or another doubt; inactive = no such curve, though single readings can be large; an effect the other way counts as inactive or inconclusive.
What was measured:
[1] = tested on: CRL-7250; assay: Cytotoxic Profiling of Annotated Libraries Using Quantitative High-Throughput Screening (AID 1296008); details: Five cell lines viability, CellTiter-Glo ATP luminescence, 48-72 h; max response: hits give low values; also: nearly all actives have a fitted effect of over 60% in size
How it was run: (§1)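 Cells exposed to compounds for 48 or 72 hr at 37 degrees Celsius. Viability read as ATP-coupled luminescence with CellTiter-Glo after 10 min at room temperature.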

[2] = tested on: HEK293; assay: as above; details: Five cell lines viability, CellTiter-Glo ATP luminescence, 48-72 h; max response: hits give low values
How it was run: as §1

[3] = tested on: HaCat; assay: as above; details: Five cell lines viability, CellTiter-Glo ATP luminescence, 48-72 h; max response: hits give low values
How it was run: as §1

[4] = tested on: KB-3-1; assay: as above; details: Five cell lines viability, CellTiter-Glo ATP luminescence, 48-72 h; max response: hits give low values
How it was run: as §1

[5] = tested on: NIH3T3; assay: as above; details: Five cell lines viability, CellTiter-Glo ATP luminescence, 48-72 h; max response: hits give low values
How it was run: as §1

[6] = tested on: MCC-13; assay: qHTS assay to identify novel small-molecules to repurpose for Merkel cell carcinoma treatment (AID 1296009); details: MCC and control cell lines, CellTiter-Glo viability, 72 h; series mostly up to 46 µM; also: nearly all actives have a fitted effect of over 60% in size
How it was run: (§2)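 CellTiter-Glo luminescence after 72 hr compound exposure at 37 degree celsius gave cell viability. Libraries NPC and MIPE were run as 8- and 11-point dose responses; RLUs normalized to DMSO (negative) and no-cell (cytotoxicity) controls.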

[7] = tested on: MKL-1; assay: as above; details: MCC and control cell lines, CellTiter-Glo viability, 72 h; series mostly up to 46 µM
How it was run: as §2

[8] = tested on: MKL-2; assay: as above; details: MCC and control cell lines, CellTiter-Glo viability, 72 h; series mostly up to 46 µM
How it was run: as §2

[9] = tested on: NIH3T3; assay: as above; details: MCC and control cell lines, CellTiter-Glo viability, 72 h; at 44.8 µM (top of the series) unless noted
How it was run: as §2

[10] = tested on: UISO; assay: as above; details: MCC and control cell lines, CellTiter-Glo viability, 72 h; series mostly up to 46 µM
How it was run: as §2

[11] = tested on: WaGa; assay: as above; details: MCC and control cell lines, CellTiter-Glo viability, 72 h; series mostly up to 46 µM
How it was run: as §2

[12] = tested on: C33A; assay: Primary qHTS to identify gynecologic anti-cancer compounds using libraries of approved drugs and bioactive compounds (AID 1345084); details: Gynecologic cancer cell panel viability, ATPlite luminescence, 48 h; series mostly up to 57.5 µM; also: nearly all actives have a fitted effect of over 55% in size
How it was run: (§3)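 Cells, 1,000 per well, were allowed to settle for 16 h at 37 C before compound addition. Five concentrations were tested for 48 h, and viability was read by ATPlite luminescence after 15 min at room temperature.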

[13] = tested on: CAOV3; assay: as above; details: Gynecologic cancer cell panel viability, ATPlite luminescence, 48 h; series mostly up to 57.5 µM
How it was run: as §3

[14] = tested on: CASKI; assay: as above; details: Gynecologic cancer cell panel viability, ATPlite luminescence, 48 h; series mostly up to 57.5 µM
How it was run: as §3

[15] = tested on: Es-2; assay: as above; details: Gynecologic cancer cell panel viability, ATPlite luminescence, 48 h; series mostly up to 57.5 µM
How it was run: as §3

[16] = tested on: HeLa; assay: as above; details: Gynecologic cancer cell panel viability, ATPlite luminescence, 48 h; series mostly up to 57.5 µM
How it was run: as §3

[17] = tested on: Hek293T; assay: as above; details: Gynecologic cancer cell panel viability, ATPlite luminescence, 48 h, control line for the selectivity index; series mostly up to 57.5 µM
How it was run: as §3

[18] = tested on: MCC-26; assay: qHTS assay to identify novel small-molecules to repurpose for Merkel cell carcinoma treatment (AID 1296009); details: MCC and control cell lines, CellTiter-Glo viability, 72 h; series mostly up to 46 µM; also: nearly all actives have a fitted effect of over 60% in size
How it was run: as §2

[19] = tested on: HACAT; assay: as above; details: MCC and control cell lines, CellTiter-Glo viability, 72 h; series mostly up to 44.8 µM
How it was run: as §2
% is scaled to controls: 0 for no effect and ±100 for the full control effect; potency is read from the fitted curve at half-maximal effect.

Clc1cccc(-n2nnnc2NCc2ccccc2Oc2ccccn2)c1Cl
inactive: outcome [1] | max response [2] -13.7% and -15.5% | max response [3] -3.03% and -4.47% | max response [4] -10.9% and -7.38% | outcome [5] | Potency [6] | Potency [7] | Potency [8] | outcome [9] | Potency [10] | Potency [11] | Potency [12] | Potency [13] | Potency [14] | Potency [15] | Potency [16] | Potency [17]

NCC(=O)Nc1ccc(-n2nc(C(F)(F)F)cc2-c2ccc3c(ccc4ccccc43)c2)cc1
inactive: max response [1] -6.6% | max response [3] -18.9% | max response [5] -0.49% | Potency [6] | Potency [18] | Potency [7] | Potency [8] | Potency [12] | Potency [13] | Potency [14] | Potency [15]
active: Potency [2] 166 nM and 1.46 µM | Potency [4] 26.4 µM and 23.1 µM

CC1(C)O[C@@H]2C[C@@H]3[C@H]4C[C@@H](F)C5=CC(=O)C=C[C@]5(C)[C@@]4(F)[C@@H](O)C[C@]3(C)[C@]2(C(=O)CO)O1
inactive: max response [1] -20% | max response [2] -3.12% | max response [3] -6.44% | outcome [4] | max response [5] -12.4% | Potency [6] | Potency [18] | Potency [7] | Potency [8] | Potency [10] | Potency [11]

N#Cc1c(O)c2c(-c3ccc(-c4ccccc4O)cc3)csc2[nH]c1=O
inactive: max response [1] -0.58% and 1.34% | max response [2] 3.13% and -14.8% | outcome [3] | outcome [4] | max response [5] -1.37% | outcome [5] | Potency [19] | Potency [6] | Potency [18] | Potency [7] | Potency [8] | outcome [9] | Potency [10] | Potency [11] | Potency [12] | Potency [13] | Potency [14] | Potency [15] | Potency [16] | Potency [17]

CN1CCN(Cc2ccc(NC(=O)Nc3ccc(Oc4cc(NC(=O)C5CC5)ncn4)cc3)cc2C(F)(F)F)CC1
active: Potency [1] 418 nM and 1.3 µM | Potency [2] 184 nM | Potency [3] 743 nM and 920 nM | Potency [4] 132 nM and 206 nM | Potency [5] 590 nM | Potency [6] 2350 nM | Potency [7] 372 nM | Potency [8] 264 nM | Potency [10] 332 nM | Potency [14] 1780 nM | Potency [15] 1580 nM | Potency [16] 891 nM | Potency [17] 1410 nM

Nc1nc(-c2nn(Cc3ccccc3F)c3ncccc23)nc(N)c1N1CCOCC1
inactive: max response [1] -1.46% | max response [2] -2.05% | max response [3] -22.5% | max response [4] 6.89% | max response [5] -10.6% | Potency [6] | Potency [18] | Potency [7] | Potency [8] | Potency [10] | Potency [11]

CC[C@@H]1C(=O)N(C)c2cnc(Nc3ccc(C(=O)NC4CCN(C)CC4)cc3OC)nc2N1C1CCCC1
active: Potency [1] 2.64 µM | Potency [2] 16.6 nM | Potency [3] 33.2 nM | Potency [4] 8.3 nM | Potency [5] 1870 nM | Potency [6] 662 nM | Potency [7] 23.5 nM | Potency [8] 3320 nM | Potency [11] 4690 nM

CN1c2cc(O)c(N=NC(N)=O)cc2CC1S(=O)(=O)O (stereo unspecified)
inactive: outcome [1] | max response [2] 2.9% | max response [3] -1.08% | outcome [4] | outcome [5] | Potency [6] | Potency [18] | Potency [7] | Potency [8] | outcome [9] | Potency [10] | Potency [11]

C#Cc1cccc(Nc2ncnc3cc(OC)c(OCCCCCCC(=O)NO)cc23)c1
active: Potency [1] 4.69 µM | Potency [2] 1.05 µM and 4.61 µM | Potency [3] 2.64 µM and 6.51 µM | Potency [4] 1.48 µM and 4.11 µM | Potency [5] 13200 nM | Potency [6] 16600 nM | Potency [7] 935 nM | Potency [8] 105 nM | Potency [10] 2090 nM | Potency [11] 105 nM | Potency [12] 3550 nM | Potency [13] 7940 nM | Potency [14] 6310 nM | Potency [15] 10000 nM | Potency [16] 6310 nM

C=CC(=O)Nc1cccc(Oc2nc(Nc3ccc(N4CCN(C)CC4)cc3OC)ncc2Cl)c1
inactive: max response [1] -21.1% | max response [2] -27.8% | max response [4] -0.948% | max response [5] -7.7% | Potency [8] | Potency [12] | Potency [15] | Potency [16] | Potency [17]
active: Potency [3] 2.09 µM and 4.11 µM | Potency [5] 18400 nM | Potency [6] 2960 nM | Potency [7] 2640 nM | Potency [11] 2960 nM | Potency [14] 17800 nM

Reference: PubChem BioAssay (NCATS)
